Where “and” joins values, the source holds several entries; their conditions need not be identical. Equal values may be shown once. Hit rate of the full screen: of about 5,500 compounds, about 2,000 (36%) were called active. Another 18% or so got no clear call; they are omitted. Rule as the data show it: active = normalized growth mostly below about 0.91 (no sharp cut-off); inconclusive = no clear call, values can overlap the other calls; inactive = mostly above about 0.92. The list shows a part of the results.
Assay: chemical genetic growth profiling, strain panel (AID 1159580);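 also: tested at 20 µM; growth read once vehicle control cultures reached saturation at 30 °C; 1 = growth at the plate median or of vehicle wells; lower values mean less growth of the strain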
Details: S. cerevisiae deletion strains, growth OD

Measured: normalized growth

COC(=O)c1c(C)c2c(c(C)c1O)OC(=O)c1c(C)c(Cl)c(O)c(Cl)c1O2
active: locus YDR162C, strain NBP2, stronger effect = lower value 0.734 | locus YDR392W, strain spt3, stronger effect = lower value 0.617 | locus YGR229C, strain SMI1, stronger effect = lower value 0.462 | locus YHR142W, strain chs7, stronger effect = lower value 0.849 | locus YJR043C, strain POL32, stronger effect = lower value 0.853 | locus YLR262C, strain YPT6 (second series), stronger effect = lower value 0.855 | locus YLR342W, strain FKS1 (second series), stronger effect = lower value 0.751 | locus YLR418C, strain cdc73, stronger effect = lower value 0.83 | locus YMR307W, strain GAS1, stronger effect = lower value 0.545 | locus YOR270C, strain vph1, stronger effect = lower value 0.715
inactive: locus YAL021C, strain ccr4, stronger effect = lower value 0.943 | locus YAL026C, strain drs2, stronger effect = lower value 0.951 | locus YAL030W, strain snc1, stronger effect = lower value 0.969 | locus YBL061C, strain skt5, stronger effect = lower value 0.968 | locus YBR009C, strain hhf1, stronger effect = lower value 0.935 | locus YBR021W, strain FUR4, stronger effect = lower value 0.962 | locus YBR023C, strain chs3, stronger effect = lower value 0.959 | locus YBR171W, strain sec66, stronger effect = lower value 0.975 | locus YBR229C, strain ROT2, stronger effect = lower value 0.985 | locus YBR231C, strain swc5, stronger effect = lower value 0.976 | locus YBR279W, strain paf1, stronger effect = lower value 0.944 | locus YCL011C, strain gbp2, stronger effect = lower value 0.96 | locus YCL016C, strain dcc1, stronger effect = lower value 0.967 | locus YCL029C, strain bik1, stronger effect = lower value 1.03 | locus YCL069W, strain vba3, stronger effect = lower value 0.944 | locus YCR088W, strain abp1, stronger effect = lower value 0.96 | locus YDL005C, strain med2, stronger effect = lower value 0.947 | locus YDL035C, strain GPR1, stronger effect = lower value 0.894 | locus YDL040C, strain nat1, stronger effect = lower value 0.943 | locus YDL074C, strain BRE1, stronger effect = lower value 0.926 | locus YDL101C, strain DUN1, stronger effect = lower value 0.98 | locus YDL134C, strain PPH21, stronger effect = lower value 0.941 | locus YDL185W, strain tfp1, stronger effect = lower value 0.995 | locus YDL192W, strain arf1, stronger effect = lower value 0.922 | locus YDR001C, strain nth1, stronger effect = lower value 0.969 | locus YDR069C, strain doa4, stronger effect = lower value 0.967 | locus YDR101C, strain arx1, stronger effect = lower value 1 | locus YDR137W, strain rgp1, stronger effect = lower value 0.87 | locus YDR159W, strain sac3, stronger effect = lower value 0.902 | locus YDR195W, strain ref2 1.03 | locus YDR297W, strain sur2, stronger effect = lower value 0.944 | locus YDR318W, strain mcm21, stronger effect = lower value 0.975 | locus YDR334W, strain swr1, stronger effect = lower value 0.939 | locus YDR335W, strain msn5, stronger effect = lower value 0.939 | locus YDR388W, stronger effect = lower value 0.984 | locus YDR502C, strain sam2, stronger effect = lower value 0.96 | locus YEL003W, strain gim4, stronger effect = lower value 0.969 | locus YEL037C, strain rad23, stronger effect = lower value 0.957 | locus YEL061C, strain CIN8 (second series), stronger effect = lower value 0.961 | locus YEL061C, strain CIN8, stronger effect = lower value 0.986 | locus YER015W, strain faa2, stronger effect = lower value 0.977 | locus YER016W, strain bim1, stronger effect = lower value 0.96 | locus YER110C, stronger effect = lower value 1.03 | locus YER111C, strain swi4, stronger effect = lower value 0.979 | locus YER155C, strain BEM2 (second series), stronger effect = lower value 0.97 | locus YER155C, strain BEM2, stronger effect = lower value 1.01 | locus YER167W, strain BCK2, stronger effect = lower value 0.937 | locus YFR010W, strain ubp6, stronger effect = lower value 0.952 | locus YGL078C, strain dbp3, stronger effect = lower value 0.991 | locus YGL086W, strain mad1, stronger effect = lower value 0.962 | locus YGL167C, strain pmr1, stronger effect = lower value 0.95 | locus YGL173C, strain kem1, stronger effect = lower value 0.966 | locus YGL227W, strain vid30, stronger effect = lower value 0.969 | locus YGL240W, strain doc1, stronger effect = lower value 0.93 | locus YGL248W, strain PDE1, stronger effect = lower value 0.983 | locus YGL253W, strain hxk2, stronger effect = lower value 0.952 | locus YGR135W, strain pre9, stronger effect = lower value 0.964 | locus YGR252W, strain gcn5, stronger effect = lower value 0.927 | locus YHR013C, strain ard1, stronger effect = lower value 0.946 | locus YHR027C, strain rpn1, stronger effect = lower value 0.957 | locus YHR030C, strain SLT2, stronger effect = lower value 0.992 and 0.949 | locus YHR079C, strain IRE1 (second series), stronger effect = lower value 1.03 | locus YHR079C, strain IRE1, stronger effect = lower value 0.94 | locus YHR094C, strain hxt1, stronger effect = lower value 1.03 | locus YHR129C, strain ARP1, stronger effect = lower value 0.973 | locus YHR200W, strain rpn10, stronger effect = lower value 0.993 | locus YIL066C, strain RNR3, stronger effect = lower value 0.892 | locus YIL073C, strain SPO22, stronger effect = lower value 0.976 | locus YIL125W, strain kgd1, stronger effect = lower value 1.01 | locus YIR030C, strain dcg1, stronger effect = lower value 1.02 | locus YJL092W, strain hpr5, stronger effect = lower value 0.979 | locus YJL095W, strain BCK1 (second series), stronger effect = lower value 0.955 | locus YJL095W, strain BCK1, stronger effect = lower value 0.84 and 0.969 | locus YJL115W, strain asf1, stronger effect = lower value 0.956 | locus YJL129C, strain trk1, stronger effect = lower value 0.9 | locus YJL134W, strain LCB3, stronger effect = lower value 1 | locus YJL154C, strain vps35, stronger effect = lower value 0.967 | locus YJL164C, strain tpk1, stronger effect = lower value 0.926 | locus YJL166W, strain qcr8, stronger effect = lower value 0.94 | locus YJL168C, strain set2, stronger effect = lower value 0.997 | locus YJL187C, strain SWE1 (second series), stronger effect = lower value 0.966 | locus YJR066W, strain TOR1, stronger effect = lower value 0.878 | locus YKL009W, strain mrt4, stronger effect = lower value 1.01 | locus YKL068W, stronger effect = lower value 1 | locus YKL085W, strain MDH1 (second series), stronger effect = lower value 1.01 | locus YKL085W, strain MDH1, stronger effect = lower value 1.01 | locus YKL160W, strain elf1, stronger effect = lower value 0.956 | locus YKL190W, strain CNB1, stronger effect = lower value 0.957 | locus YKR001C, strain vps1, stronger effect = lower value 0.937 | locus YKR026C, strain gcn3, stronger effect = lower value 0.97 | locus YKR091W, strain srl3, stronger effect = lower value 0.967 | locus YLL001W, strain dnm1, stronger effect = lower value 0.959 | locus YLL026W, stronger effect = lower value 0.975 | locus YLL041C, strain sdh2, stronger effect = lower value 0.964 | locus YLR027C, strain aat2, stronger effect = lower value 0.984 | locus YLR039C, strain RIC1, stronger effect = lower value 0.928 | locus YLR058C, strain SHM2, stronger effect = lower value 0.985 | locus YLR102C, strain apc9, stronger effect = lower value 1.01 | locus YLR113W, strain HOG1, stronger effect = lower value 1.04 | locus YLR221C, strain rsa3, stronger effect = lower value 0.958 | locus YLR258W, strain gsy2, stronger effect = lower value 0.937 | locus YLR262C, strain YPT6, stronger effect = lower value 0.865 | locus YLR268W, strain sec22, stronger effect = lower value 1 | locus YLR320W, strain mms22, stronger effect = lower value 0.932 | locus YLR330W, strain CHS5, stronger effect = lower value 0.987 | locus YLR342W, strain FKS1, stronger effect = lower value 0.971 | locus YLR357W, strain rsc2, stronger effect = lower value 0.922 | locus YLR370C, strain arc18, stronger effect = lower value 0.958 | locus YLR371W, strain rom2, stronger effect = lower value 1.03 | locus YLR384C, strain iki3, stronger effect = lower value 0.983 | locus YML016C, strain PPZ1, stronger effect = lower value 1.01 | locus YML032C, strain rad52, stronger effect = lower value 0.959 | locus YML120C, strain ndi1, stronger effect = lower value 0.957 | locus YML124C, strain tub3, stronger effect = lower value 1.02 | locus YMR058W, strain fet3, stronger effect = lower value 0.95 | locus YMR078C, strain ctf18, stronger effect = lower value 1.01 | locus YMR125W, strain sto1, stronger effect = lower value 0.986 | locus YMR129W, stronger effect = lower value 0.974 | locus YMR205C, strain PFK2, stronger effect = lower value 0.879 | locus YMR223W, strain ubp8, stronger effect = lower value 0.949 | locus YMR231W, strain pep5, stronger effect = lower value 0.954 | locus YNL067W, strain RPL9B, stronger effect = lower value 0.996 | locus YNL071W, strain lat1, stronger effect = lower value 0.932 | locus YNL183C, strain NPR1, stronger effect = lower value 0.931 | locus YNL209W, strain ssb2, stronger effect = lower value 0.991 | locus YNL233W, strain BNI4, stronger effect = lower value 0.916 | locus YNL248C, strain rpa49, stronger effect = lower value 0.954 | locus YNL250W, strain rad50, stronger effect = lower value 1.02 | locus YNL271C, strain bni1, stronger effect = lower value 1 | locus YNL298W, strain CLA4, stronger effect = lower value 1.01 | locus YNL307C, strain MCK1, stronger effect = lower value 0.978 | locus YNL322C, strain KRE1 (second series), stronger effect = lower value 0.976 | locus YNR049C, strain mso1, stronger effect = lower value 0.955 | locus YNR052C, strain pop2, stronger effect = lower value 0.967 | locus YOL012C, strain htz1 1.87 | locus YOL147C, strain pex11, stronger effect = lower value 1 | locus YOR001W, strain rrp6, stronger effect = lower value 0.945 | locus YOR061W, strain CKA2, stronger effect = lower value 0.99 | locus YOR069W, strain VPS5, stronger effect = lower value 1.01 | locus YOR070C, strain gyp1, stronger effect = lower value 0.98 | locus YOR080W, strain dia2, stronger effect = lower value 0.965 | locus YOR083W, strain WHI5, stronger effect = lower value 0.932 | locus YOR106W, strain vam3, stronger effect = lower value 0.877 | locus YOR136W, strain idh2, stronger effect = lower value 0.997 | locus YOR144C, strain elg1, stronger effect = lower value 1.02 | locus YOR184W, strain ser1, stronger effect = lower value 0.874 | locus YOR231W, strain MKK1, stronger effect = lower value 0.972 | locus YOR265W, strain rbl2, stronger effect = lower value 0.962 | locus YOR290C, strain snf2, stronger effect = lower value 0.92 | locus YOR316C, strain cot1, stronger effect = lower value 1 | locus YPL051W, strain arl3, stronger effect = lower value 0.925 | locus YPL078C, strain atp4, stronger effect = lower value 0.964 | locus YPL106C, strain sse1, stronger effect = lower value 0.903 | locus YPL240C, strain hsp82, stronger effect = lower value 0.96 | locus YPL256C, strain CLN2, stronger effect = lower value 0.954 | locus YPR119W, strain clb2, stronger effect = lower value 1 | locus YPR141C, strain kar3, stronger effect = lower value 0.995 | locus YPR163C, strain tif3, stronger effect = lower value 1.02 | locus YPR167C, strain met16, stronger effect = lower value 0.982 | strain wtn01, stronger effect = lower value 1

From PubChem BioAssay AID1159580 (chemical genetic matrix, 2015)
